“And” between values parts separate entries of the source, which are not always exact repeats. Identical values can stand only once. In all, about 5,500 compounds went through this assay and about 2,000 (36%) were called active. Another 18% or so got no clear call; they are omitted. Rule as the data show it: active = normalized growth mostly below about 0.91 (no sharp cut-off); inconclusive = no clear call, values can overlap the other calls; inactive = mostly above about 0.92. The list shows a part of the results. More than one record can exist for a structure, and the calls need not agree.
Assay: chemical genetic growth profiling, strain panel (AID 1159580);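 also: tested at 20 µM; growth read once vehicle control cultures reached saturation at 30 °C; 1 = growth at the plate median or of vehicle wells; lower values mean less growth of the strain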
Conditions: growth OD

O=c1c2ccccc2[se]n1-c1ccccc1
normalized growth (S. cerevisiae deletion strains, locus YJR075W, strain HOC1, stronger effect = lower value): 0.0678 (active) | normalized growth (S. cerevisiae deletion strains, locus YKL068W, stronger effect = lower value): 0.0623 (active) | normalized growth (S. cerevisiae deletion strains, locus YKL085W, strain MDH1 (second series), stronger effect = lower value): 0.0549 (active) | normalized growth (S. cerevisiae deletion strains, locus YKL085W, strain MDH1, stronger effect = lower value): 0.0549 (active) | normalized growth (S. cerevisiae deletion strains, locus YKL160W, strain elf1, stronger effect = lower value): 0.0672 (active) | normalized growth (S. cerevisiae deletion strains, locus YKL190W, strain CNB1, stronger effect = lower value): 0.0495 (active) | normalized growth (S. cerevisiae deletion strains, locus YKR001C, strain vps1, stronger effect = lower value): 0.064 (active) | normalized growth (S. cerevisiae deletion strains, locus YKR026C, strain gcn3, stronger effect = lower value): 0.0615 (active) | normalized growth (S. cerevisiae deletion strains, locus YKR091W, strain srl3, stronger effect = lower value): 0.0622 (active) | normalized growth (S. cerevisiae deletion strains, locus YLL001W, strain dnm1, stronger effect = lower value): 0.0729 (active) | normalized growth (S. cerevisiae deletion strains, locus YLL026W, stronger effect = lower value): 0.0595 (active) | normalized growth (S. cerevisiae deletion strains, locus YLL041C, strain sdh2, stronger effect = lower value): 0.0595 (active) | normalized growth (S. cerevisiae deletion strains, locus YLR027C, strain aat2, stronger effect = lower value): 0.0567 (active) | normalized growth (S. cerevisiae deletion strains, locus YLR039C, strain RIC1, stronger effect = lower value): 0.0906 (active) | normalized growth (S. cerevisiae deletion strains, locus YLR058C, strain SHM2, stronger effect = lower value): 0.955 (inactive) | normalized growth (S. cerevisiae deletion strains, locus YLR102C, strain apc9, stronger effect = lower value): 0.0627 (active) | normalized growth (S. cerevisiae deletion strains, locus YLR113W, strain HOG1, stronger effect = lower value): 0.138 (active) | normalized growth (S. cerevisiae deletion strains, locus YLR221C, strain rsa3, stronger effect = lower value): 0.061 (active) | normalized growth (S. cerevisiae deletion strains, locus YLR258W, strain gsy2, stronger effect = lower value): 0.0609 (active) | normalized growth (S. cerevisiae deletion strains, locus YLR262C, strain YPT6 (second series), stronger effect = lower value): 0.0795 (active) | normalized growth (S. cerevisiae deletion strains, locus YLR262C, strain YPT6, stronger effect = lower value): 0.0981 (active) | normalized growth (S. cerevisiae deletion strains, locus YLR268W, strain sec22, stronger effect = lower value): 0.0733 (active) | normalized growth (S. cerevisiae deletion strains, locus YLR320W, strain mms22, stronger effect = lower value): 0.0819 (active) | normalized growth (S. cerevisiae deletion strains, locus YLR330W, strain CHS5, stronger effect = lower value): 0.0552 (active) | normalized growth (S. cerevisiae deletion strains, locus YLR342W, strain FKS1 (second series), stronger effect = lower value): 0.0785 (active) | normalized growth (S. cerevisiae deletion strains, locus YLR342W, strain FKS1, stronger effect = lower value): 0.0773 (active) | normalized growth (S. cerevisiae deletion strains, locus YLR357W, strain rsc2, stronger effect = lower value): 0.117 (active) | normalized growth (S. cerevisiae deletion strains, locus YLR370C, strain arc18, stronger effect = lower value): 0.0623 (active) | normalized growth (S. cerevisiae deletion strains, locus YLR371W, strain rom2, stronger effect = lower value): 0.0624 (active) | normalized growth (S. cerevisiae deletion strains, locus YLR384C, strain iki3, stronger effect = lower value): 0.554 (active) | normalized growth (S. cerevisiae deletion strains, locus YLR418C, strain cdc73, stronger effect = lower value): 0.0967 (active) | normalized growth (S. cerevisiae deletion strains, locus YML016C, strain PPZ1, stronger effect = lower value): 0.0497 (active) | normalized growth (S. cerevisiae deletion strains, locus YML032C, strain rad52, stronger effect = lower value): 0.832 (active) | normalized growth (S. cerevisiae deletion strains, locus YML120C, strain ndi1, stronger effect = lower value): 0.724 (active) | normalized growth (S. cerevisiae deletion strains, locus YML124C, strain tub3, stronger effect = lower value): 0.0602 (active) | normalized growth (S. cerevisiae deletion strains, locus YMR058W, strain fet3, stronger effect = lower value): 0.062 (active) | normalized growth (S. cerevisiae deletion strains, locus YMR078C, strain ctf18, stronger effect = lower value): 0.0748 (active) | normalized growth (S. cerevisiae deletion strains, locus YMR125W, strain sto1, stronger effect = lower value): 0.0783 (active) | normalized growth (S. cerevisiae deletion strains, locus YMR129W, stronger effect = lower value): 0.0579 (active) | normalized growth (S. cerevisiae deletion strains, locus YMR205C, strain PFK2, stronger effect = lower value): 0.134 (active) | normalized growth (S. cerevisiae deletion strains, locus YMR223W, strain ubp8, stronger effect = lower value): 0.0699 (active) | normalized growth (S. cerevisiae deletion strains, locus YMR231W, strain pep5, stronger effect = lower value): 0.0661 (active) | normalized growth (S. cerevisiae deletion strains, locus YMR263W, strain SAP30, stronger effect = lower value): 0.065 (active) | normalized growth (S. cerevisiae deletion strains, locus YMR307W, strain GAS1, stronger effect = lower value): 0.116 (active) and 0.922 (inactive) | normalized growth (S. cerevisiae deletion strains, locus YNL067W, strain RPL9B, stronger effect = lower value): 0.0566 (active) | normalized growth (S. cerevisiae deletion strains, locus YNL071W, strain lat1, stronger effect = lower value): 0.0612 (active) | normalized growth (S. cerevisiae deletion strains, locus YNL128W, strain TEP1, stronger effect = lower value): 0.0628 (active) | normalized growth (S. cerevisiae deletion strains, locus YNL153C, strain GIM3, stronger effect = lower value): 0.0713 (active) and 0.0822 (active) | normalized growth (S. cerevisiae deletion strains, locus YNL175C, strain NOP13, stronger effect = lower value): 0.998 (inactive) | normalized growth (S. cerevisiae deletion strains, locus YNL183C, strain NPR1, stronger effect = lower value): 0.841 (inactive) | normalized growth (S. cerevisiae deletion strains, locus YNL197C, strain WHI3, stronger effect = lower value): 0.924 (inactive) | normalized growth (S. cerevisiae deletion strains, locus YNL209W, strain ssb2, stronger effect = lower value): 0.0633 (active) | normalized growth (S. cerevisiae deletion strains, locus YNL224C, strain SQS1, stronger effect = lower value): 0.826 (active) | normalized growth (S. cerevisiae deletion strains, locus YNL233W, strain BNI4, stronger effect = lower value): 0.0552 (active) | normalized growth (S. cerevisiae deletion strains, locus YNL248C, strain rpa49, stronger effect = lower value): 0.0871 (active) | normalized growth (S. cerevisiae deletion strains, locus YNL250W, strain rad50, stronger effect = lower value): 0.101 (active) | normalized growth (S. cerevisiae deletion strains, locus YNL271C, strain bni1, stronger effect = lower value): 0.0626 (active) | normalized growth (S. cerevisiae deletion strains, locus YNL298W, strain CLA4, stronger effect = lower value): 0.0625 (active) | normalized growth (S. cerevisiae deletion strains, locus YNL307C, strain MCK1, stronger effect = lower value): 0.0743 (active) | normalized growth (S. cerevisiae deletion strains, locus YNL322C, strain KRE1 (second series), stronger effect = lower value): 0.299 (active) | normalized growth (S. cerevisiae deletion strains, locus YNL322C, strain KRE1, stronger effect = lower value): 0.0495 (active) and 0.989 (inactive) | normalized growth (S. cerevisiae deletion strains, locus YNR049C, strain mso1, stronger effect = lower value): 0.0582 (active) | normalized growth (S. cerevisiae deletion strains, locus YNR052C, strain pop2, stronger effect = lower value): 0.851 (active) | normalized growth (S. cerevisiae deletion strains, locus YOL006C, strain TOP1, stronger effect = lower value): 0.102 (active) | normalized growth (S. cerevisiae deletion strains, locus YOL012C, strain htz1): 0.238 (inactive) | normalized growth (S. cerevisiae deletion strains, locus YOL147C, strain pex11, stronger effect = lower value): 1.01 (inactive) | normalized growth (S. cerevisiae deletion strains, locus YOR001W, strain rrp6, stronger effect = lower value): 0.459 (active) | normalized growth (S. cerevisiae deletion strains, locus YOR061W, strain CKA2, stronger effect = lower value): 0.0469 (active) | normalized growth (S. cerevisiae deletion strains, locus YOR069W, strain VPS5, stronger effect = lower value): 0.0489 (active) | normalized growth (S. cerevisiae deletion strains, locus YOR070C, strain gyp1, stronger effect = lower value): 0.0603 (active) | normalized growth (S. cerevisiae deletion strains, locus YOR080W, strain dia2, stronger effect = lower value): 0.803 (active) | normalized growth (S. cerevisiae deletion strains, locus YOR083W, strain WHI5 (second series), stronger effect = lower value): 0.0766 (active) | normalized growth (S. cerevisiae deletion strains, locus YOR083W, strain WHI5, stronger effect = lower value): 0.0645 (active) | normalized growth (S. cerevisiae deletion strains, locus YOR106W, strain vam3, stronger effect = lower value): 0.0667 (active) | normalized growth (S. cerevisiae deletion strains, locus YOR136W, strain idh2, stronger effect = lower value): 0.0722 (active) | normalized growth (S. cerevisiae deletion strains, locus YOR144C, strain elg1, stronger effect = lower value): 1.01 (inactive) | normalized growth (S. cerevisiae deletion strains, locus YOR184W, strain ser1, stronger effect = lower value): 0.0757 (active) | normalized growth (S. cerevisiae deletion strains, locus YOR231W, strain MKK1, stronger effect = lower value): 0.118 (active) | normalized growth (S. cerevisiae deletion strains, locus YOR265W, strain rbl2, stronger effect = lower value): 0.0602 (active) | normalized growth (S. cerevisiae deletion strains, locus YOR270C, strain vph1, stronger effect = lower value): 0.103 (active) | normalized growth (S. cerevisiae deletion strains, locus YOR290C, strain snf2, stronger effect = lower value): 0.888 (inactive) | normalized growth (S. cerevisiae deletion strains, locus YOR316C, strain cot1, stronger effect = lower value): 0.063 (active) | normalized growth (S. cerevisiae deletion strains, locus YPL051W, strain arl3, stronger effect = lower value): 0.0663 (active) | normalized growth (S. cerevisiae deletion strains, locus YPL055C, strain LGE1, stronger effect = lower value): 0.0731 (active) | normalized growth (S. cerevisiae deletion strains, locus YPL078C, strain atp4, stronger effect = lower value): 0.707 (active) | normalized growth (S. cerevisiae deletion strains, locus YPL106C, strain sse1, stronger effect = lower value): 0.105 (active) | normalized growth (S. cerevisiae deletion strains, locus YPL240C, strain hsp82, stronger effect = lower value): 0.0588 (active) | normalized growth (S. cerevisiae deletion strains, locus YPL241C, strain CIN2, stronger effect = lower value): 0.0501 (active) and 0.992 (inactive) | normalized growth (S. cerevisiae deletion strains, locus YPL256C, strain CLN2, stronger effect = lower value): 0.113 (active) | normalized growth (S. cerevisiae deletion strains, locus YPR119W, strain clb2, stronger effect = lower value): 0.0638 (active) | normalized growth (S. cerevisiae deletion strains, locus YPR141C, strain kar3, stronger effect = lower value): 0.0669 (active) | normalized growth (S. cerevisiae deletion strains, locus YPR163C, strain tif3, stronger effect = lower value): 0.0717 (active) | normalized growth (S. cerevisiae deletion strains, locus YPR167C, strain met16, stronger effect = lower value): 0.0625 (active) | normalized growth (S. cerevisiae deletion strains, strain wtn01, stronger effect = lower value): 0.0617 (active) | normalized growth (S. cerevisiae strains, strain wild type, stronger effect = lower value): 0.0481 (active)

From PubChem BioAssay AID1159580 (chemical genetic matrix, 2015)
